# Shown are actives, neighbours in structure and some others; about 4% of the full set was active somewhere.
# Rv3671c protease: Rv3671c (M. tuberculosis) protease inhibition; P9WHR9; inhibition, % at 5.96 µM; 320,000 compounds, 0.048% hits; in the data active = inhibition above about 38%;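 note: extracellular domain of Rv3671c used as enzyme; 0% = enzyme with DMSO and 100% = no enzyme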
# Mtb bLac sens: beta-lactam sensitization of Mtb H37Rv. M. tuberculosis H37Rv growth with meropenem, percent inhibition. inhibition, % at 25 µM. 330,000 compounds, 0.27% hits; call rule not given here;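 note: growth measured after seven days incubation then overnight dye step; 0% = bacteria only wells and 100% = bacteria with antibiotic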
# Mtb UGM inh: blocks M. tuberculosis UGM enzyme; purified UGM, fluorescence polarization probe displacement; inhibition, % at 10 µM; 320,000 compounds, 0.06% hits; P9WIQ1; in the data active = inhibition above about 10%, passing the limit was not always enough; inconclusive = no clear call, values can overlap the other calls
# FBA Mtb inh: inhibitors of M. tuberculosis fructose-bisphosphate aldolase; P9WQA3; purified M. tuberculosis FBA, fluorescence read-out; inhibition, % at 1 µM; 360,000 compounds, 2.3% hits; AID 588726; in the data active = inhibition above about 27%;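 note: 0% = vehicle and 100% = reference inhibitor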
# RecA splice inh: inhibitors of M. tuberculosis RecA intein splicing; cell-free RecA intein splicing, fluorescence; inhibition, % (no concentration beside the values); 290,000 compounds, 0.75% hits; AID 2221; in the data active = inhibition above about 30%; inconclusive = no clear call, values can overlap the other calls;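 note: 0% = vehicle wells and 100% = reference inhibitor control wells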
# Target sequence (P9WHJ3 whole entry, looked up, canonical isoform): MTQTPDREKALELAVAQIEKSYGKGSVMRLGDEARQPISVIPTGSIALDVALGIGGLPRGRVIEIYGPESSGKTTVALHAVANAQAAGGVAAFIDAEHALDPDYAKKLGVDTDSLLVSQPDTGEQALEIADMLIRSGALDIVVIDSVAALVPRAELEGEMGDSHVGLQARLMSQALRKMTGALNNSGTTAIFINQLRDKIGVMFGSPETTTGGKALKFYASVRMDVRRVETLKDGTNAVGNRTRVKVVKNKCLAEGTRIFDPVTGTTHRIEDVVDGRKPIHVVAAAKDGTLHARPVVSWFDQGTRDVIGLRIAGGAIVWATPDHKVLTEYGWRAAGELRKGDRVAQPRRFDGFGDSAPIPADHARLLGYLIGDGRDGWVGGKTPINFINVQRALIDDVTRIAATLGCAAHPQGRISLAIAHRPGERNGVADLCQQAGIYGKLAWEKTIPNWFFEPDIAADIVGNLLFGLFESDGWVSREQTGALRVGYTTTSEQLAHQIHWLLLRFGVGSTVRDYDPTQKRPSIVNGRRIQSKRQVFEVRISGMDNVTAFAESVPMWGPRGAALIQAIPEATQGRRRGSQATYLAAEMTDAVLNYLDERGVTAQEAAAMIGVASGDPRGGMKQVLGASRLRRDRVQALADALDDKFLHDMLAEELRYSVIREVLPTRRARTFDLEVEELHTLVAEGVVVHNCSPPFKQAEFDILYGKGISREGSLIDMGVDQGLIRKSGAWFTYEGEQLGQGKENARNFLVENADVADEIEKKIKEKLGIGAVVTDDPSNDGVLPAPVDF
# GDH-TPI inh: counter-screen for M. tuberculosis FBA inhibitors: GDH-TPI coupled enzymes; GDH-TPI coupled enzyme counterscreen, NADH absorbance; AID 588335; 360,000 compounds, 1.2% hits; inhibition, % at 4.8 µM; in the data active = inhibition above about 30%;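 note: 0% = DMSO wells and 100% = wells lacking the enzyme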
# * hit, by the source's call; i = inactive; ? = inconclusive; / = not tested or not shown; + = active, no number; ! = a repeat was not active.
SMILES,Rv3671c protease,Mtb bLac sens,Mtb UGM inh,FBA Mtb inh,RecA splice inh,GDH-TPI inh
Cc1ccc(S(=O)(=O)CCC(=O)c2ccc(O)cc2O)cc1,-2,86,1,-1,3,43*
Nc1ccc2c(C(F)(F)F)cc(C(F)(F)F)nc2n1,0,-1,0,+,-5,12
COc1cc(/C=N/NC(=S)Nc2cccc(C(=O)O)c2)cc(OC)c1OC,3,3,3,-1,6,41*
CC(=O)c1ccc(OCC(=O)NCc2ccc(F)cc2)cc1,-1,-5,1,1,/,0
N=C1/C(=C\c2coc3ccccc3c2=O)C(=O)N=C2SC(c3ccncc3)=NN12,-22,4,-2,8,-1,32*
Cc1ccc2c(C)c(C)c(=O)n(C)c2c1,/,/,/,-2,/,3
COc1cc2c(C#N)c(N3CCOCC3)nc(N)c2c(N)n1,-1,-10,-2,32*,2,8
COCCn1c(SCC(=O)N2CCCC2)nc2c(c1=O)SCC2,/,/,/,-2,/,9
Cc1ccc2nc(-c3ccc(NS(=O)(=O)c4ccc(F)c(F)c4)cc3)sc2c1,-174,17,1,+,4,28
CC(=O)NC1=C(Nc2ccc(N(C)C)cc2)C(=O)c2ccccc2C1=O,-9,10,0,-5,76*,10
Cc1cc(/C=C(\C#N)C(=O)OCC(=O)Nc2ccc(OC(F)F)cc2)c(C)n1CC(C)C,-81,1,-3,0,-6,31*
COc1ccc(N2C(=NC(=O)C3CCCO3)SC3CS(=O)(=O)CC32)cc1 (stereo not given),1,-16,-1,0,3,11
CCc1nn2c(N)c(/C=C3\C=Nc4ccccc43)c(=O)nc2s1,3,5,-1,3,-1,33*!
CCOC(=O)N1CCC(Nc2nc3ccccc3nc2NS(=O)(=O)c2ccc(Cl)cc2)CC1,-2,6,1,5,-3,42*
Cc1[nH]n(C(C)(C)C)c(=O)c1Sc1ccccc1,-3,0,-1,1,50*,-5
COc1ccc(CC2(CO)COc3ccccc3C2=O)cc1 (stereo not given),-4,-2,0,-2,1,9
Cc1cc(OCCn2ccnc2)cc(C)c1Cl,5,77,1,0,3,-7
CCc1ccc2c(CN(C)Cc3ccc(OC(F)F)c(OC)c3)cc(=O)oc2c1,-3,2,1,0,6,-5
Cc1c(CC(=O)O)c(=O)oc2cc(OCc3ccc(F)cc3Cl)ccc12,0,-8,4,167*,3,12
O=S(=O)(NCCCSc1ccccc1)c1ccccc1F,-9,8,1,-2,1,4
O=C(Nc1c(-c2ccccc2)[nH][nH]c1=O)c1ccco1,/,/,/,2,/,/
CC1(c2ccc3ccccc3c2)NC(=O)N(CC(=O)N2CCN(Cc3ccccc3)CC2)C1=O (stereo not given),-5,1,4,4,/,-1
CCC(C)Sc1cc(-c2nc3ccc(C)cn3c2NCc2ccccc2)ccc1OC (stereo not given),8,14,-4,64*,12,10
O=C(/C=C/c1ccco1)NC(=S)Nc1cccc(-c2nc3ccccc3s2)c1,-48,73,1,0,2,38*
CC1=CC=CC2=NC(=O)CC(C)(C(=O)N(CC(=O)NC(C)C)C3CCCC3)N12 (stereo not given),-4,?,0,128*,2,15
SMILES,Rv3671c protease,Mtb bLac sens,Mtb UGM inh,FBA Mtb inh,RecA splice inh,GDH-TPI inh
CCc1nc2ccc(C(=O)NCCOc3ccc(OC)cc3)cn2c1N(CC)Cc1ccc(OC)c(OC)c1,/,/,/,-4,/,7
COc1cc(/C=C/c2sc3ccccc3[n+]2CCCS(=O)(=O)[O-])ccc1O,-348,1,-2,-13,36*,8
O=C(NNC(=O)c1ccc(O)cc1O)c1ccc(-c2ccccc2)cc1,0,-8,-1,5,1,22
CCc1ccc(/C=C/C(=O)C2C(=O)c3ccccc3C2=O)cc1,7,98,3,-1,33*,39*
O=C(c1ccco1)N1CCN(c2ccc([N+](=O)[O-])cn2)CC1,10,2,1,3,1,31*
CN(C)c1ccc(/C=N/NC(=O)c2cccc(N3CCCC3=O)c2)cc1,6,-1,-4,-8,-3,46*
O=C(N/N=C/c1ccc[nH]1)c1cc2ccccc2cc1O,25,88,1,-2,-59,37*
N=c1c(C(=O)NCC2CCCO2)cc2c(=O)n3ccccc3nc2n1Cc1ccccc1 (stereo not given),6,2,-1,+,i,18
COc1ccc(CNC(=O)c2cccc(S(=O)(=O)N3CCN(C)CC3)c2)cc1,5,-14,-2,-2,2,-8
O=C(N/N=C/c1c[nH]c2ccccc12)c1ccn(Cc2ccc(Cl)cc2)n1,5,3,0,0,9,32*
Clc1ccc(C2=NN(c3ccccc3)C(c3ccco3)C2)cc1 (stereo not given),10,6,2,161*,-1,9
COCCCN1CC(=O)N2C(c3cccc(OC)c3OC)c3[nH]c4ccccc4c3C[C@H]2C1=O (stereo not given in full),1,2,-2,-2,5,-2
O=C(O)c1cc2c(ccc3ccccc32)oc1=O,-1,-5,3,+,-28,10
C=CCNC(=S)N1CCN(Cc2ccc3c(c2)OCO3)CC1,13,-6,2,-3,-7,7
Cc1csc(NC(=O)CSc2nnc(NC(=O)NC(C)(C)C)s2)n1,-4,3,-1,-4,-3,16
O=C(O)c1ccc(-c2ccc(/C=N/Nc3ccc([N+](=O)[O-])cc3)o2)cc1,1,43,-4,-18,-21,52*
Cc1ccc(-c2cn3cccnc3n2)cc1NC(=O)c1cccs1,6,-4,-2,+,-5,18
COc1ccc(Oc2c(C)oc3c(CN(C)C)c(O)ccc3c2=O)cc1,-5,5,2,43*,0,26
Cc1c(C(=O)Nc2ccc(S(=O)(=O)N3CCOCC3)cc2)cccc1[N+](=O)[O-],-3,3,-4,+,2,6
c1ccc2c(c1)CCCN2c1nc2ccccc2n2cnnc12,8,-12,0,2,-1,36*
COc1ccc(-n2nnnc2CNC(=O)c2c(-c3ccccc3Cl)noc2C)cc1,/,/,/,-2,/,-3
O=C(NC1CCN(Cc2ccccc2)CC1)c1ccccc1OCc1ccccc1Cl,3,93,0,0,6,-2
CSc1ccc(/C=N/NC(=O)c2ccc(C)c(C)c2)cc1,-5,29,0,1,0,24
CC1(Oc2cccnc2Cl)CCN(Cc2ccc(OC(F)(F)F)cc2)C1 (stereo not given),/,/,/,8,/,8

# Bioassay records (PubChem)
